Results: publication PMC4336329 (PLoS ONE, 2015)
Out of some 310,000 compounds screened, about 14,000 (4.5%) showed an effect of 50% or more. The effect is printed as a negative number. Only a selection was taken, and strong results are over-represented in it overall.

What follows are compounds tested against human ether-à-go-go-related gene (hERG) potassium channel (human, UniProt Q12809) (assay: primary screen, population patch clamp on CHO cells stably expressing hERG; higher = less effect of the substance).
Chain of human ether-à-go-go-related gene (hERG) potassium channel (Q12809 whole entry, looked up): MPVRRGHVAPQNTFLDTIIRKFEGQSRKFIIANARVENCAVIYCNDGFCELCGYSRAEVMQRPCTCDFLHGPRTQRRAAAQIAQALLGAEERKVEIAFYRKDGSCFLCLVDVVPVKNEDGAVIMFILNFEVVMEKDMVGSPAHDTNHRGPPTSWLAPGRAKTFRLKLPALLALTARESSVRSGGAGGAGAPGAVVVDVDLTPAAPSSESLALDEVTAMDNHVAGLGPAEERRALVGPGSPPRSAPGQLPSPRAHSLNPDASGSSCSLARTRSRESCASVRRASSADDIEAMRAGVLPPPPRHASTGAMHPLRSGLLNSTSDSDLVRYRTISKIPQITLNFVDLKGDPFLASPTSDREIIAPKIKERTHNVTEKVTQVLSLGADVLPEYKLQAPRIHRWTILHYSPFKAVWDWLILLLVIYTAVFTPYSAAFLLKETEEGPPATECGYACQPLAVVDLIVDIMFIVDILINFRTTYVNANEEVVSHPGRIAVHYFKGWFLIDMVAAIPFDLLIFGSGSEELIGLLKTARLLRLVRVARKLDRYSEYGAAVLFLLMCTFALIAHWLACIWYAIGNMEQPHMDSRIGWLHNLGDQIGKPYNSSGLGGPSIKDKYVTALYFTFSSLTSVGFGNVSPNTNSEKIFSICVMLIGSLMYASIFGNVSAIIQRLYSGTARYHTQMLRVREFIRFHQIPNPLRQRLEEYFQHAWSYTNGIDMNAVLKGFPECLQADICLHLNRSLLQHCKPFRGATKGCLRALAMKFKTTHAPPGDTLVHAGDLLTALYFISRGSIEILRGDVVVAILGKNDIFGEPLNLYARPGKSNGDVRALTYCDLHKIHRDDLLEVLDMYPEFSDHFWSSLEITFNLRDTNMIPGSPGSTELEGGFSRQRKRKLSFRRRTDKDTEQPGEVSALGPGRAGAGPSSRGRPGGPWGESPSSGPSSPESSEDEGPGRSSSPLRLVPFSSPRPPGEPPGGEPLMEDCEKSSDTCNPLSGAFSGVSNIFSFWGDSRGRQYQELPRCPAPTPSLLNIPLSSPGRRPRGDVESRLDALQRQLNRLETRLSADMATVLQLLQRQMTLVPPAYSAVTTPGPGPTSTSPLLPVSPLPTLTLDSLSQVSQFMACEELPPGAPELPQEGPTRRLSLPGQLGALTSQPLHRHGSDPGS
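Note: peak tail current of the secondary pulse compared with the same well before compound.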

Structure (SMILES)	hERG current change (%, negative = inhibition) at 10uM [%]
Br.CCOC(=O)Cn1c(=N)n(Cc2ccccc2)c2ccccc21	-34.6
CCCCN(C)Cc1c(C)[nH]c2ccc(Cl)cc2c1=O	-55.3
COc1ccccc1NC(=O)Cn1c(CN2CCCCC2)nc2ccccc2c1=O	-43.7
CCOC(=O)C1(Cc2ccccc2C(F)(F)F)CCN(C2CCN(C(C)=O)CC2)CC1	-18.6
O=C(NCc1ccccc1)c1ccc(Oc2ccc(C(=O)NCc3ccccc3)cc2)cc1	-3.44
CCN(CC)CCCNC(=O)c1[nH]c(C)c(C(=O)NC2CCCCC2)c1C	12.9
COc1ccc(C(=O)NCC(=O)N2CCN(C(=O)c3ccco3)CC2)cc1	-13.7
CCN1CCCC1CNCc1cccc(OC)c1OCc1ccc(F)cc1.Cl (stereo not shown)	-69.5
Cc1ccc(C(=O)c2c3ccc(C(F)(F)F)cc3[n+]([O-])n2CCC(N)=O)cc1	-66.2
Cc1ccc2nc(/C(C#N)=C\c3ccc(Oc4ccc([N+](=O)[O-])cn4)cc3)[nH]c2c1	1.61
CCOc1ccc(-c2cc(C)[n+](CCN(CC)CC)c(-c3ccc(OCC)cc3)c2)cc1.[O-][Cl+3]([O-])([O-])[O-]	-79.3
Cc1ccc(S(=O)(=O)NCc2ccc(N3CCN(C(=O)OC(C)(C)C)CC3)cc2)cc1	9.55
CN(CCOc1ccccc1)C(=O)CCc1c[nH]c2ccccc12.Cl	-0.585
O=C1C=C(NCc2ccc(Cl)cc2)CCC1	-25.2
COc1cccc(NC(=O)NC2CCN(CC(=O)Nc3ccccc3[N+](=O)[O-])CC2)c1	-39.4
Cc1ccc(C(C(=O)NC2CCCCC2)N(Cc2ccco2)C(=O)C2COc3ccccc3O2)o1 (stereo not shown)	-6.27
Cc1ccc(CN(C)C(=O)c2ccc3c(c2)NC(=O)CS3)o1	-17.2
CCOc1ccc(NC(=O)CSc2nccn2Cc2ccco2)cc1	-19.5
CC[C@@H](C)[C@H](NC(=O)OC(C)(C)C)c1nnc(S(=O)(=O)Cc2cc(C)ccc2C)o1	4.09
COc1ccccc1CNC(=O)C(NC(=O)Nc1ccccc1)C(C)C (stereo not shown)	13
Cc1nn(-c2ccccc2)c(C)c1NC(=O)COC(=O)CCCOc1ccccc1	6.69
CCOc1ccc(S(=O)(=O)NCC(c2ccc3c(c2)OCO3)N2CCN(C)CC2)cc1 (stereo not shown)	-59.2

Structure (SMILES)	hERG current change (%, negative = inhibition) at 10uM [%]
Cc1cccc(N2CCc3c2nc2ccc(Br)cc2c3N)c1.Cl	6.56
CN1CCc2c(C#N)c(N3CCCCC3)nc(NCc3ccccc3)c2C1	-2.02
C=COCCn1c(=N)n(CCC)c2ccccc21.Cl	-28.3
Cc1ccc(NC(=O)CSCC(=O)OCc2cc(=O)oc3cc(O)ccc23)c(C)c1	-53.2
COc1ccc(C(CCN2CCCC(C)C2)c2c(OC)cc(OC)c3c(C)cc(=O)oc23)cc1 (stereo not shown)	-74.3
Cc1ccc(NC(=O)CSCC(=O)N2CCN(C(=O)c3ccco3)CC2)cc1	-21.6
Brc1cccc(CNCC2CCCO2)c1 (stereo not shown)	4.72
CCN(CC)CCCNC(=S)N(Cc1cccnc1)Cc1cc2cc(C)cc(C)c2[nH]c1=O	22.9
CN1C(=O)C(C)(C)c2cc(S(=O)(=O)N3CCN(c4ccccc4F)CC3)ccc21	-3.03
Cc1cccc2nc(Cn3c(=O)n(CCCC(=O)NCc4ccco4)c(=O)c4ccccc43)cc(=O)n12	-23
CCN(CC)CCCn1c2c(c(SCC(=O)Nc3ccc(F)c(F)c3)nc1=O)CCC2	-55.1
Cc1noc(C)c1COc1cccc(C(=O)Nc2ccccc2)c1	-7.11
N#Cc1ccc(NC(=O)CNc2cc(S(=O)(=O)N3CCOCC3)ccc2NCC2CCCO2)cc1 (stereo not shown)	-70
CCc1ccc(NC(=O)Nn2cnnc2)cc1	23.7
COCCCNc1nc2ccccc2nc1NS(=O)(=O)c1ccc(C)cc1	-8.35
CN(C)Cc1c(O)ccc2occ(C(=O)c3ccc(F)cc3)c12	-69.6
Cc1ccc(S(=O)(=O)NCC(c2cccnc2)N2CCN(Cc3ccccc3)CC2)cc1 (stereo not shown)	-73.1
CNC(=O)COc1ccc2oc3c(c2c1)CCCC3	9.14
CC(OC(=O)/C=C/c1ccco1)C(=O)Nc1cccc([N+](=O)[O-])c1 (stereo not shown)	6.57
C/C=C(\C)C(=O)NCCN1C2=NC[C@@H](Cc3ccccc3)N2C[C@@H]1Cc1ccc(OC)cc1	-60.3
COc1ccc(CNC(=O)CCCn2ncn3c(cc4occc43)c2=O)cc1	-22.4
COc1cccc(CNCCc2cccc(F)c2)c1OC.O=C(O)C(=O)O	-5.22

Structure (SMILES)	hERG current change (%, negative = inhibition) at 10uM [%]
COc1cccc(CNCCc2ccc(F)cc2)c1.O=C(O)C(=O)O	-9.82
CCCCN(CCCC)CCCNC(=O)CC1Oc2ccc(C)cc2NC1=O (stereo not shown)	-49.5
COc1ccc(CCNC(=O)C(CC(C)C)NC(N)=O)cc1 (stereo not shown)	9.22
O=C(COc1ccccc1)Nc1ccc(N2CCN(C(=O)c3ccco3)CC2)cc1	-53
CC(C)c1nc(CN(C)C(=O)N[C@H](C(=O)N[C@@H](Cc2ccccc2)C[C@H](O)[C@H](Cc2ccccc2)NC(=O)OCc2cncs2)C(C)C)cs1	-24.5
Cc1cccc(N(C)c2cc(C)nc3nc(C)nn23)c1	-15.8
CCc1ccc(NC(=O)C2CCN(S(=O)(=O)c3ccc4c(c3)NC(=O)C(C)S4)CC2)cc1 (stereo not shown)	19.2
COc1ccc(S(=O)(=O)N2CCC(N3CCN(c4ccccc4)CC3)CC2)cc1	-8.52
NC(=O)Cn1nnc(-c2ccc(CN3CCCCC3)cc2)n1	21.6
CCC1CCCCN1C(=O)Nc1cccc(NC(=O)N2CCCCC2CC)c1 (stereo not shown)	9.57
O=C(COC(=O)c1ccc(F)cc1)Nc1cc(S(=O)(=O)N2CCOCC2)ccc1N1CCCC1	-28.2
CCOc1ccc(N(C(=O)c2cnccn2)C(C(=O)NC2CCCCC2)c2ccc(O)cc2)cc1 (stereo not shown)	10.4
COc1ccc2[nH]c3c(c2c1)CCNC3(C)CCc1ccc(Cl)nc1 (stereo not shown)	-51.6
Cc1ccc(NC(=O)C2CCCN2C(=O)OCc2ccccc2)c(C)c1 (stereo not shown)	12.7
O=C(CN(Cc1ccco1)C(=O)CNS(=O)(=O)c1ccc(F)cc1)NCc1ccccc1	-28.4
CCOc1ccccc1Nc1nnc(SCC(=O)Nc2cc(C)on2)s1	6.14
COc1ccc(Cl)cc1N(CC(=O)NCC(C)C)S(=O)(=O)c1ccc(C)c([N+](=O)[O-])c1	8.34
CC(C)c1ccc(Nc2nnc(SCC(=O)c3nnc(-c4ccccc4)o3)s2)cc1	22.2
CCOC(=O)C1(Cc2ccc(Cl)cc2)CCN(Cc2ccon2)CC1	-49.5
Cc1ccc2c(c1)C1CN(C)CCC1N2C(=O)c1ccc(Br)o1 (stereo not shown)	-38
COc1cccc(Nc2ncccc2C(=O)O)c1	9.1
COc1ccc(Cl)cc1C(=O)Nc1ccc(CN2CCCCC2)cc1	-52

Structure (SMILES)	hERG current change (%, negative = inhibition) at 10uM [%]
CSc1ccccc1C(=O)N1CCC(CCC(=O)NCc2ccc(F)cc2)CC1	-12.4
Clc1ccc(-c2cc(C3CCNCC3)[nH]n2)cc1	-3.21
COc1ccc(CN(C)C(=O)c2cc(S(=O)(=O)N3CCOCC3)ccc2N2CCCC2)cc1	-35.2
CCN1CCN(C(=O)c2ccc(Cl)c(S(=O)(=O)N3CCCCCC3)c2)CC1.Cl	-60.9
O=C(c1csc2c1CCCC2)N1CCN(c2ncccn2)CC1	-25.1
O=C(Nc1ccc(Cl)c(Cl)c1)c1cccnc1	-2.86
COC(CNC(=O)c1ccc(CS(=O)(=O)c2c(Cl)cccc2Cl)o1)OC	21.2
CCc1cccc(NC(=O)C2CCCN2S(=O)(=O)c2ccc3c(c2)CC(C)N3C(C)=O)c1 (stereo not shown)	-71.2
O=C(C1CCOCC1)N1CCCC(N2CCN(c3ccc(F)cc3)CC2)C1 (stereo not shown)	-3.64
Cc1c(O)ccc2c(O)c(NC(=O)c3ccc4c(c3)CCC(C)(C)O4)c(=O)oc12	6.09
CCOc1ccccc1NC(=O)N1CCC(C(=O)c2ccc(F)cc2)CC1	-32
COc1ccc(C2(CNS(=O)(=O)c3ccccc3)CCOCC2)cc1	-4.62
CCC(C)(C)NC(=O)CN(Cc1ccccc1Cl)C(=O)CCC(=O)Nc1cc(C)ccn1	-4.7
CCCCNC(=O)NC1CCCC1	4.48
CCc1nnc(NC(=O)CSc2nnc(COc3ccccc3)n2Cc2ccccc2)s1	5.71
COc1ccc(OCCn2c(=N)n(CCO)c3ccccc32)cc1.Cl	-24.2
CN1/C(=C\C=Nc2ccc3ccccc3c2)C(C)(C)c2ccccc21	-74.8
Cc1ncc(CN2CCCC(C(=O)Nc3ccc(-c4cccc(F)c4)cc3)C2)n1C (stereo not shown)	-69.5
Cc1ccc(C)c(S(=O)(=O)NCCCc2ccccc2)c1	-1.65
